Sampled rows, rich in hits. Any-hit rate of the full collection: about 1.6%.
KCNQ2 block – inhibitors of rat KCNQ2 potassium channel; O88943; CHO-K1 KCNQ2, FluxOR thallium flux, 20 min; active compounds read low; B-score at 10 µM; 310,000 tested, 1.1% active; AID 2156;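 active means fluorescence ratio B-score at most minus 3 library SDs, with starting brightness B-score within 2 library SDs, cut at about -5.5 in these data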
Target sequence (O88943 whole entry, looked up): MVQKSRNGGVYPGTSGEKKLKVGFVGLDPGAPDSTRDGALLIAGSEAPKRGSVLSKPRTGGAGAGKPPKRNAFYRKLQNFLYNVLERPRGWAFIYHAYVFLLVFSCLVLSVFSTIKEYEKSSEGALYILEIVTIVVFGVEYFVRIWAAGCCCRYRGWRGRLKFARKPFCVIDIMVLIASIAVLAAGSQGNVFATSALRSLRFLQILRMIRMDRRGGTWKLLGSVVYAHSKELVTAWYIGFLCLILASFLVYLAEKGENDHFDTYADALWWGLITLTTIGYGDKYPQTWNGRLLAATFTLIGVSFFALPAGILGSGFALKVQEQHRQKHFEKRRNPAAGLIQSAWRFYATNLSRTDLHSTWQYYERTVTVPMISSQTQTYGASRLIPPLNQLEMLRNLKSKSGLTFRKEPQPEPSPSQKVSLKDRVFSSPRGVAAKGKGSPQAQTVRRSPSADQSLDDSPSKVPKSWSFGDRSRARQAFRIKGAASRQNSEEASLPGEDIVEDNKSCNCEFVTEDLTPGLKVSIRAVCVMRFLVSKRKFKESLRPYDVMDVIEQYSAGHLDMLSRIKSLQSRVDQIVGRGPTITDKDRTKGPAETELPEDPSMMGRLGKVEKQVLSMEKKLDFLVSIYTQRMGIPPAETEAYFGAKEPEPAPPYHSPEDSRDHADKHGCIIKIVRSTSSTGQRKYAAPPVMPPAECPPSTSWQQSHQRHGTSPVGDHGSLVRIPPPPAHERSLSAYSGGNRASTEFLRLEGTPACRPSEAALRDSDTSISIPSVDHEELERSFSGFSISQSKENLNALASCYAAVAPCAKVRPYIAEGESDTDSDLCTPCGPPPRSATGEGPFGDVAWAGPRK
KCNQ2 enhance – KCNQ2 (rat) channel potentiation; CHO-K1 KCNQ2, FluxOR thallium flux fluorescence; active compounds read high; B-score at 10 µM; AID 2239; 310,000 tested, 0.54% active;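 active means fluorescence ratio B-score at least 3 SD of library B-scores, with initial fluorescence B-score within 3 of them, cut at about 5.3 in these data; same plate scores as AID 2156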;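 further: B-score of peak minus minimum over baseline fluorescence ratio after K+ and Tl+ stimulus; positive B-score means potentiation of KCNQ2 with more thallium influx and brighter signal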
KCNQ2 inh conf – confirmation of rat KCNQ2 potassium channel inhibitors | activity change, negative = inhibition, % at 10 µM | KCNQ2-expressing cells, thallium flux, inhibition; active compounds read low | shares compounds with KCNQ2 block | 1,000 tested, 57% active;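 further: 0% = vehicle wells and values are ratio percent relative to vehicle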
KCNQ1 spec – selectivity of KCNQ2 inhibitors against human KCNQ1. activity change, negative = inhibition, % at 10 µM. shares compounds with KCNQ2 block. AID 493026. KCNQ1-expressing cells, FluxOR thallium flux fluorescence; active compounds read low. 1,000 tested, 15% active;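 active means activity change at least 3 SD of negative controls below their mean in both duplicate wells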;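 further: CHO cells stably transfected with KCNQ1 and depolarized by potassium stimulus; peak minus minimum fluorescence over baseline after thallium addition; 0% = vehicle negative control and -100% = blank without thallium stimulus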
CHO parental ctr – activity in parental CHO cells lacking KCNQ2; 1,000 tested, 14% active; activity change, % at 10 µM; shares compounds with KCNQ2 block; thallium flux counter-screen; active compounds read low;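 further: 0% = vehicle negative controls with stimulus buffer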
KCNQ2 patch conf – confirmation of rat KCNQ2 potassium channel inhibitors | shares compounds with KCNQ2 block | KCNQ2-expressing cells, automated patch clamp current | calls only at 10 µM | 550 tested, 49% active | AID 588531
Starred values were filed as active, the others as inactive; i = inactive; . = no result shown; + = active, no number. Unless noted, how the calls were made is not given here.

SMILES | KCNQ2 block | KCNQ2 enhance | KCNQ2 inh conf | KCNQ1 spec | CHO parental ctr | others
CCC(=O)N(CCC(c1ccc(C)cc1)c1ccco1)Cc1ccco1 (stereo not given) | -10.2* | -10.2 | i | i | i
CCN(CC(=O)Nc1c(F)cccc1F)C(=O)c1ccc(C#N)cc1 | i | . | . | . | .
CCOC(=O)c1c(-c2ccccc2)csc1NC(=O)CSc1ccccc1 | -8.24* | -8.24 | -38.0%* | -27.0%* | i | KCNQ2 patch conf=i
Cc1c(C)n(C(=O)CSc2nc3ccccc3[nH]2)c2ccccc12 | -10.7* | -10.7 | -30.0%* | i | i | KCNQ2 patch conf=i
O=C(c1cc(C(=O)N2CCOCC2)c2nc3ccccc3n2c1)c1ccccc1O | i | . | . | . | .
Cc1cc(C)c(S(=O)(=O)N2CCOC2CNC(=O)C(=O)NCc2ccncc2)c(C)c1 (stereo not given) | i | 0.04 | . | . | .
CCN1CCN(c2ccc(S(=O)(=O)N3CCCCC3)cc2NC(=O)c2sccc2C)CC1 | i | . | . | . | .
COc1cc2c(cc1OC)C(CSc1ccccc1C(=O)O)=NC(C)(C)C2 | i | . | . | . | .
O=C(CCNC(=O)Cn1ccc2ccccc2c1=O)NCCc1ccccc1Cl | i | 0.1 | . | . | .
OC(CNCCCCNCC(O)C(F)(F)F)C(F)(F)F (stereo not given) | i | 1.38 | . | . | .
Cc1cnc(C(=O)OCC(=O)c2ccc(Br)s2)cn1 | i | 0.89 | . | . | .
O=C(COC(=O)c1cc(S(=O)(=O)N2CCCCC2)ccc1N1CCOCC1)NC1CCS(=O)(=O)C1 (stereo not given) | i | 0.18 | . | . | .
CCCn1c2ccccc2c2cnn(CC(=O)N3CCOCC3)c(=O)c21 | i | 3.12 | . | . | .
Cc1cccc(-c2nnc(SCc3ccc(C#N)cc3)n2Cc2ccco2)c1 | -8.81* | -8.81 | -26.0%* | i | i
Cc1ccc(/C=C2\SC(=O)N(CCNC(=O)C3CSC4(C)CCC(=O)N34)C2=O)cc1 (stereo not given) | i | . | . | . | .
Cc1ccc(N(CC(O)CN2CCCCC2)S(=O)(=O)c2ccccc2)cc1 (stereo not given) | i | 0.43 | . | . | .
O=C(COC(=O)/C(=C/c1cccs1)c1cccs1)NC(c1ccccc1)c1ccccc1 | -8.64* | -8.64 | i | i | i
CCN(CC)S(=O)(=O)c1ccc(N2CCOCC2)c(NC(=O)COc2ccccc2)c1 | -6.78* | -6.78 | -31.0%* | i | i | KCNQ2 patch conf=+
Cc1oc(CC(C)C)cc1C(=O)Nc1cccc2ccccc12 | -7.74* | -7.74 | i | i | i
COc1ccccc1OCC(=O)N1CCCC(Nc2ccc(C)c(C)c2)C1 (stereo not given) | i | . | . | . | .
COC(=O)c1c(NC(NC(C)=O)C(Cl)(Cl)Cl)sc2c1CCCC2 (stereo not given) | i | . | . | . | .
Clc1ccc(/C(Cc2nc3ccccc3[nH]2)=N\Nc2ccccc2)cc1 | -6.6* | -6.6 | -38.0%* | i | i | KCNQ2 patch conf=i
Cc1ccc(C(=O)NNc2ncnc3c2cnn3C)cc1 | i | . | . | . | .
CC1CCN(C(=O)CCNS(=O)(=O)c2ccccc2)CC1 | i | 0.15 | . | . | .
O=C(c1ccccc1)c1ccc2nc(-c3ccco3)c(-c3ccco3)nc2c1 | -7.7* | -7.7 | i | i | i
SMILES | KCNQ2 block | KCNQ2 enhance | KCNQ2 inh conf | KCNQ1 spec | CHO parental ctr | others
O=C(CC1CCCC1)N1CCCC(Nc2ccc(F)cc2)C1 (stereo not given) | i | 1.53 | . | . | .
COc1ccc(CNCc2cccc(C)c2)cc1 | i | 0.68 | . | . | .
O=C(Nc1ccccc1N1CCOCC1)c1cc2c(s1)CCCCC2 | i | . | . | . | .
CN(C(=O)C1CCC(=O)N(CCCN2CCCC2=O)C1)C(C1CC1)C1CC1 (stereo not given) | i | 0.87 | . | . | .
CCc1sc(C(=O)Nc2ccccc2N2CCOCC2)cc1C | -7.34* | -7.34 | -18.0%* | i | i
CCOC(=O)c1sc2c(c1C)c(=O)n(CCO)c(=O)n2Cc1ccccc1 | i | 2.88 | . | . | .
COc1ccccc1C(CNc1nc(C(F)(F)F)nc2ccccc12)N(C)C (stereo not given) | i | . | . | . | .
O=C(Nc1ccccc1N1CCOCC1)c1cc(-c2ccco2)nc2ccccc12 | -7.02* | -7.02 | -54.0%* | -54.5%* | -50.0%* | KCNQ2 patch conf=+
Cc1ccccc1CSCCNC(=O)COc1ccc(Cl)cc1 | -8.57* | -8.57 | i | i | i
COC(=O)c1ccc(CNC(=O)COC(=O)C2CC3C=CC2C3)cc1 (stereo not given) | i | 0.03 | . | . | .
CCOC(=O)c1[nH]c(=O)[nH]c1CNc1ccccc1C#N | i | . | . | . | .
C=CCn1c(=O)c(C(=O)Nc2ccccc2O)c(O)c2ccccc21 | i | . | . | . | .
COc1ccccc1-c1cc(C(F)(F)F)n2ncc(C(=O)N3CCc4ccccc4C3)c2n1 | -7.58* | -7.58 | i | i | i
N#CCC(=O)N/N=C/c1cc(Br)ccc1OCc1cccc2ccccc12 | i | . | . | . | .
Cc1ccc(OCc2nnc(SCC(=O)Nc3cccc4ccccc34)n2-c2ccccc2)cc1 | -8.54* | -8.54 | i | i | i
C=CCn1c(SCC(N)=O)nc2sc3c(c2c1=O)CCC3 | -9.26* | -9.26 | i | i | i
Cc1cc(C)c(OCC(=O)Nc2ccccc2N2CCOCC2)c(C)c1 | -9.45* | -9.45 | i | i | i
Cc1cccc(NC(=O)c2ccccc2OCC(=O)c2ccccc2)c1 | -8.23* | -8.23 | i | i | i
COc1ccc(NC(=O)Cn2c(CCC(=O)O)ccc2-c2ccc(C)cc2)cc1 | i | . | . | . | .
N#Cc1c(NC2CCCCC2)nc(-c2ccco2)c2c1CCCC2 | -7.05* | -7.05 | -34.5%* | i | i | KCNQ2 patch conf=i
CC(C)(C)OC(=O)N1CCC[C@H]1c1nnc(SCc2ccc(Cl)cc2Cl)o1 | -7.16* | -7.16 | i | i | i
CCOC(=O)Cc1csc(N/N=C\c2ccc(N(C)C)cc2)n1 | i | 1.24 | . | . | .
CCOP(=O)(Nc1ccc2oc(=O)c3ccccc3c2c1)OCC | i | 0.93 | . | . | .
O=C(CC12CC3CC(CC(C3)C1)C2)Nc1ccccc1N1CCOCC1 | -6.85* | -6.85 | -30.0%* | -34.5%* | -20.5%* | KCNQ2 patch conf=i
O=C(c1cn(-c2ccccc2)nc1-c1cccs1)N(CCO)Cc1ccccc1 | -7.53* | -7.53 | i | i | i
SMILES | KCNQ2 block | KCNQ2 enhance | KCNQ2 inh conf | KCNQ1 spec | CHO parental ctr | others
O=S(=O)(Cc1ccccc1)c1cnc2ccccc2n1 | i | . | . | . | .
CC(C)C[C@H](NC(=O)[C@@H]1Cc2ccccc2CN1)C(=O)Nc1ccc(C(C)C)cc1 | i | . | . | . | .
CCOC(=O)c1ccc2c(c1)nc(COc1ccc3ccccc3c1)n2CC | -9.08* | -9.08 | i | i | i
CC(CCc1ccc(O)cc1)NCCc1ccc(O)c(O)c1 (stereo not given) | i | 0.9 | . | . | .
CN(CC(=O)Nc1ccccc1Sc1ccccc1)C1CCCCC1 | -6.67* | -6.67 | -37.0%* | -35.0%* | -27.0%* | KCNQ2 patch conf=i
Cc1ccccc1CC(=O)Nc1cccnc1 | i | 0.5 | . | . | .
CN(C)CCN(CC1CCCN(Cc2ccccc2F)C1)C(=O)c1ccc(Cl)cc1 (stereo not given) | i | . | . | . | .

Screens (PubChem)
